Source: the supplement of paper PMC12645437, “Orthogonal IMiD-Degron Pairs Induce Selective Protein Degradation in Cells” (ACS Chemical Biology, 2025)
The full ranking holds about 8,300 sequences; the median of “log2 fold change of degron read counts, EGFP-low vs EGFP+ sorted cells (limma voom), compound-induced degradation” is about -1.1, and the highest 2% start at about 3.2. The full list was thinned out, with the highest values kept by preference.

Biological target: T1, CRBN, Q96SW2
T1 chain: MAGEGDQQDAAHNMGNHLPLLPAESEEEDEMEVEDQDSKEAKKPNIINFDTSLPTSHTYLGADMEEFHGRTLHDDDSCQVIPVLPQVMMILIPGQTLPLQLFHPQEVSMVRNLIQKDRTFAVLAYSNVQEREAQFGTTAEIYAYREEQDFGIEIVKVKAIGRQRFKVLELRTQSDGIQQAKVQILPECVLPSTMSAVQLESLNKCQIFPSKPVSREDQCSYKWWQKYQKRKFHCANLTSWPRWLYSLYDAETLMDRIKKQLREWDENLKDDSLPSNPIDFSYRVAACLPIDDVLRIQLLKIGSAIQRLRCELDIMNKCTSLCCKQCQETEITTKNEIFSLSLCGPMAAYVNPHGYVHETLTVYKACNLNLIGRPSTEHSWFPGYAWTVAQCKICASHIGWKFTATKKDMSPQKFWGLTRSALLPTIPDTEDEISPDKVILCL
Assay: log2 fold change of degron read counts, EGFP-low vs EGFP+ sorted cells (limma voom), compound-induced degradation; higher = more compound-induced degradation of the degron-EGFP fusion; degrons are variants of IKZF1/3 zinc finger 2; compound dose not given here
Conditions: Jurkat, 18 h
Description: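 Pooled library of 8380 IKZF3 ZF2 degron mutants (positions 146-167 varied within the IKZF3 130-189 degron; only the varied core is printed, flanks not printed) fused to EGFP with IRES-mCherry, lentivirally expressed in Jurkat cells. mCherry+ cells were treated with one IMiD compound for 18 h (dose not stated) and FACS-sorted into EGFP-low and EGFP+ populations. Degron sequences were counted by NGS, and log2FC (EGFP-low vs EGFP+) was estimated by limma voom over 3 biological replicates.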

[1] = compound: compound 19 (5-tert-butyl-thalidomide)
[2] = compound: compound 22 (5-morpholino-thalidomide)
[3] = compound: compound 33 (diphenyl IMiD analogue)
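Also: pooled lentiviral library of zinc finger degron-EGFP fusions in mCherry-positive Jurkat cells, FACS-sorted after compound exposure, with degron abundance counted by next-generation sequencing.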

| Sequence | log2 fold change of degron read counts [1] | log2 fold change of degron read counts [2] | log2 fold change of degron read counts [3] | log2 fold change of degron read counts (compound: thalidomide) |
| --- | --- | --- | --- | --- |
| FNCPVCGAMFTQKGNLLRHIKL [46F_47N_49P_50V_52G_53A_54M_55F_67L_, Q9UKT9] | 0.95 | -0.0712 | 0.173 | 0.109 |
| FACPVCGAMFTQKGNLLRHIKL [46F_47A_49P_50V_52G_53A_54M_55F_67L_, Q9UKT9] | 2.83 | 0.812 | 0.601 | -0.0754 |
| FVCPVCGAMFTQKGNLLRHIKL [46F_47V_49P_50V_52G_53A_54M_55F_67L_, Q9UKT9] | -0.83 | 1.28 | 1.78 | 1.71 |
| FSCPVCGAMFTQKGNLLRHIKL [46F_47S_49P_50V_52G_53A_54M_55F_67L_, Q9UKT9] | 1.68 | 0.847 | 1.55 | 0.449 |
| FGCPVCGAMFTQKGNLLRHIKL [46F_47G_49P_50V_52G_53A_54M_55F_67L_, Q9UKT9] | 3.86 | 2.08 | 2.22 | 0.29 |
| FQCPVCGAMFTQKGNLLRHIKL [46F_47Q_49P_50V_52G_53A_54M_55F_67L_, Q9UKT9] | -0.606 | 2.26 | 2.34 | 3.58 |
| LHCNQCGFRCTQKGNLLRHIKL [46L_47H_49N_50Q_52G_53F_54R_55C_67L_, Q9UKT9] | -1.15 | -1.7 | -1.52 | -1.61 |
| FRCPICGHQFTQKGNLLRHIKL [46F_47R_49P_50I_52G_53H_54Q_55F_67L_, Q9UKT9] | -2.97 | -2.88 | -2.09 | -1.65 |
| FNCEICGRGFTQKGNLLRHIKL [46F_47N_49E_50I_52G_53R_54G_55F_67L_, Q9UKT9] | -0.684 | -2.34 | -2.3 | -2.43 |
| FICDVCGADFTQKGNLLRHIKL [46F_47I_49D_50V_52G_53A_54D_55F_67L_, Q9UKT9] | -3.13 | -2.03 | -2.05 | -2.17 |
| FTCEICGRSFTQKGNLLRHIKL [46F_47T_49E_50I_52G_53R_54S_55F_67L_, Q9UKT9] | -2.68 | -1.98 | -1.23 | -0.866 |
| FVCNICGAAFTQKGNLLRHIKL [46F_47V_49N_50I_52G_53A_54A_55F_67L_, Q9UKT9] | -0.113 | 1.76 | 1.87 | 2.31 |
| LVCNQCGFDCTQKGNLLRHIKL [46L_47V_49N_50Q_52G_53F_54D_55C_67L_, Q9UKT9] | -2.99 | -3.3 | -2.89 | -2.71 |
| LTCNQCGFFCTQKGNLLRHIKL [46L_47T_49N_50Q_52G_53F_54F_55C_67L_, Q9UKT9] | -1.72 | -1.87 | -2.06 | -1.27 |
| FYCEVCGAEFTQKGNLLRHIKL [46F_47Y_49E_50V_52G_53A_54E_55F_67L_, Q9UKT9] | 3.4 | 2.95 | 2.08 | 0.0761 |
| FVCPVCGAEFTQKGNLLRHIKL [46F_47V_49P_50V_52G_53A_54E_55F_67L_, Q9UKT9] | -0.775 | 1.8 | 1.37 | 2.53 |
| FQCPVCGAEFTQKGNLLRHIKL [46F_47Q_49P_50V_52G_53A_54E_55F_67L_, Q9UKT9] | 0.475 | 1.57 | 2.3 | 3.76 |
| FTCEVCGAEFTQKGNLLRHIKL [46F_47T_49E_50V_52G_53A_54E_55F_67L_, Q9UKT9] | -0.301 | 1.19 | 0.247 | 1.9 |
| FNCEVCGAEFTQKGNLLRHIKL [46F_47N_49E_50V_52G_53A_54E_55F_67L_, Q9UKT9] | 0.9 | -1.18 | -1.23 | -0.895 |
| FQCEVCGAEFTQKGNLLRHIKL [46F_47Q_49E_50V_52G_53A_54E_55F_67L_, Q9UKT9] | 0.65 | 0.856 | 1.61 | 3.7 |
| FSCPVCGAEFTQKGNLLRHIKL [46F_47S_49P_50V_52G_53A_54E_55F_67L_, Q9UKT9] | 1.12 | 0.204 | 1.45 | 0.472 |
| FKCEVCGAEFTQKGNLLRHIKL [46F_47K_49E_50V_52G_53A_54E_55F_67L_, Q9UKT9] | -1.42 | -2.94 | -2.99 | -1.02 |
| FFCEVCGAEFTQKGNLLRHIKL [46F_47F_49E_50V_52G_53A_54E_55F_67L_, Q9UKT9] | 3.01 | 3.05 | 0.82 | 0.898 |
| FWCPICGHQFTQKGNLLRHIKL [46F_47W_49P_50I_52G_53H_54Q_55F_67L_, Q9UKT9] | -1.19 | 0.164 | -0.157 | -0.942 |
| FHCNVCGALFTQKGNLLRHIKL [46F_47H_49N_50V_52G_53A_54L_55F_67L_, Q9UKT9] | -1.06 | -1.21 | -0.823 | -1.55 |
| LTCEICGFDCTQKGNLLRHIKL [46L_47T_49E_50I_52G_53F_54D_55C_67L_, Q9UKT9] | -3.24 | -2.7 | -2.79 | -2.46 |
| LLCNQCGFACTQKGNLLRHIKL [46L_47L_49N_50Q_52G_53F_54A_55C_67L_, Q9UKT9] | -2.26 | -2.6 | -2.27 | -1.53 |
| FVCNQCGATFTQKGNLLRHIKL [46F_47V_49N_50Q_52G_53A_54T_55F_67L_, Q9UKT9] | -2.74 | -1.56 | -1.1 | -1.67 |
